From PubChem BioAssay (NCI)
“And” between values parts separate entries of the source, which are not always exact repeats. Identical values can stand only once. This is part of a sample that, as a whole, favours compounds with a hit. Of some 83,000 tested, about 20% had one in any assay.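 Method: cells in 96-well plates; compound added at one concentration; 48 h incubation; percent growth measured; values under 10 scored active.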 The source made the active and inactive calls.

How the values were obtained:
Assay in all cases: NCI-60 one-dose screen, 48 h (100 = growth as untreated, 0 = no growth, -100 = all killed)
HCT-15 colon = conditions: 10 µM
HT29 colon = conditions: 10 µM
SNB-75 CNS = conditions: 10 µM
SNB-19 CNS = conditions: 10 µM
U251 CNS = conditions: 10 µM
PC-3 prostate = conditions: 10 µM
SK-MEL-5 melanoma = conditions: 10 µM
UACC-62 melanoma = conditions: 10 µM unless noted
SK-MEL-28 melanoma = conditions: 10 µM
SK-MEL-2 melanoma = conditions: 10 µM
EKVX NSCLC = conditions: 10 µM
SN12C renal = conditions: 10 µM
TK-10 renal = conditions: 10 µM unless noted
ACHN renal = conditions: 10 µM
CAKI-1 renal = conditions: 10 µM
CCRF-CEM leukemia = conditions: 10 µM
LOX IMVI melanoma = conditions: 10 µM
UO-31 renal = conditions: 10 µM
A498 renal = conditions: 10 µM
HL-60(TB) leukemia = conditions: 10 µM

Measured: growth

Oc1c(I)cc(I)cc1I
inactive: HCT-15 colon 108% | HT29 colon 107% | SNB-75 CNS 87.9% | SNB-19 CNS 96.3% | U251 CNS 106% | PC-3 prostate 93.1% | SK-MEL-5 melanoma 98.1% | UACC-62 melanoma 102% | SK-MEL-28 melanoma 101% | SK-MEL-2 melanoma 101% | EKVX NSCLC 108% | SN12C renal 97.2% | TK-10 renal 103% | ACHN renal 103% | CAKI-1 renal 109% | CCRF-CEM leukemia 94.5%

COS(=O)(=O)c1ccccc1
inactive: HCT-15 colon 108% | HT29 colon 110% | SNB-75 CNS 95.2% | SNB-19 CNS 110% | U251 CNS 96.4% | SK-MEL-5 melanoma 108% | UACC-62 melanoma 102% | LOX IMVI melanoma 102% | SK-MEL-28 melanoma 113% | SK-MEL-2 melanoma 101% | EKVX NSCLC 112% | SN12C renal 112% | UO-31 renal 89.5% | TK-10 renal 104% | ACHN renal 101% | CAKI-1 renal 104% | A498 renal 112% | HL-60(TB) leukemia 106% | CCRF-CEM leukemia 99.7%

O=C(O)c1cc(Cc2ccc(O)c(C(=O)O)c2)ccc1O (tested in a mixture with another compound)
active: LOX IMVI melanoma -47.3% | SK-MEL-2 melanoma -53.3% | CCRF-CEM leukemia 0.136%
inactive: HCT-15 colon 49.4% | HT29 colon 25% | SNB-75 CNS 51.2% | SNB-19 CNS 85.6% | U251 CNS 70.4% | SK-MEL-5 melanoma 71.3% | UACC-62 melanoma 69.5% | SK-MEL-28 melanoma 84.6% | EKVX NSCLC 73.8% | SN12C renal 87.1% | UO-31 renal 42.6% | TK-10 renal 93% | ACHN renal 77% | CAKI-1 renal 58.4%

CN(C)CC1(N)C(=O)NC(=O)NC1=O
inactive: HCT-15 colon 102% | HT29 colon 99.6% | SNB-75 CNS 89.7% | SNB-19 CNS 102% | U251 CNS 96.3% | SK-MEL-5 melanoma 95.1% | UACC-62 melanoma 97.5% | LOX IMVI melanoma 104% | SK-MEL-28 melanoma 95.1% | SK-MEL-2 melanoma 101% | EKVX NSCLC 103% | SN12C renal 96.8% | UO-31 renal 96.3% | TK-10 renal 97.9% | ACHN renal 101% | CAKI-1 renal 96.4% | CCRF-CEM leukemia 99.1%

NC(=O)c1cc([N+](=O)[O-])c(Cl)c([N+](=O)[O-])c1Cl
active: HCT-15 colon -63.9% | HT29 colon -88.4% | U251 CNS -81.5% | UACC-62 melanoma 5.65% | LOX IMVI melanoma -50% | SK-MEL-2 melanoma -14.5% | UO-31 renal -62.6% | TK-10 renal -100% | ACHN renal -89.7% | CCRF-CEM leukemia -23.5%
inactive: SNB-75 CNS 65.1% | SNB-19 CNS 74% | PC-3 prostate 46.7% | SK-MEL-28 melanoma 39.6% | EKVX NSCLC 35.8% | SN12C renal 18.8%

[O-][n+]1ccccc1S
active: HT29 colon 4.75% | LOX IMVI melanoma 1.84% | CCRF-CEM leukemia 8.62%
inactive: HCT-15 colon 32.8% | SNB-75 CNS 56.5% | SNB-19 CNS 59.9% | U251 CNS 29.9% | SK-MEL-5 melanoma 48.9% | UACC-62 melanoma 13.6% | SK-MEL-28 melanoma 34.1% | SK-MEL-2 melanoma 41.2% | EKVX NSCLC 72.7% | SN12C renal 58.7% | UO-31 renal 62% | TK-10 renal 37.2% | ACHN renal 32.2% | CAKI-1 renal 37.9% | A498 renal 78.7% | HL-60(TB) leukemia 109%

CCOP(=O)(OCC)/C(C#N)=C/c1ccc(Br)cc1
inactive: HCT-15 colon 96.3% | HT29 colon 98.2% | SNB-75 CNS 86.6% | SNB-19 CNS 96.8% | U251 CNS 99.3% | SK-MEL-5 melanoma 108% | UACC-62 melanoma 88.6% | LOX IMVI melanoma 95.5% | SK-MEL-28 melanoma 115% | SK-MEL-2 melanoma 103% | EKVX NSCLC 97.6% | SN12C renal 98.5% | UO-31 renal 81.3% | TK-10 renal 104% | ACHN renal 98.6% | CAKI-1 renal 76.2% | A498 renal 121% | CCRF-CEM leukemia 100%

C[C@]12CC[C@H]3[C@@H](CCC4=CC(=O)CC[C@@H]43)[C@@H]1CC[C@@H]2OC(=O)N(CCCl)N=O
inactive: HCT-15 colon 66.8% | HT29 colon 59% | SNB-75 CNS 50.1% | SNB-19 CNS 34.5% | U251 CNS 30.6% | SK-MEL-5 melanoma 51.3% | UACC-62 melanoma 20.6% | LOX IMVI melanoma 39.3% | SK-MEL-28 melanoma 90.2% | SK-MEL-2 melanoma 27.4% | EKVX NSCLC 119% | SN12C renal 23.2% | UO-31 renal 40.8% | TK-10 renal 87.6% | ACHN renal 13% | CAKI-1 renal 27.4% | CCRF-CEM leukemia 11%
active: HL-60(TB) leukemia -22.6%

C/C1=C\[C@H](C)C[C@H](C)OC(=O)C[C@H](c2ccc(O)cc2)NC(=O)[C@@H](Cc2c(Br)[nH]c3ccccc23)N(C)C(=O)[C@H](C)NC(=O)[C@@H](C)C1
active: HCT-15 colon -38.1% | HT29 colon -33.5% | SNB-75 CNS -76.4% | SNB-19 CNS -21.9% | U251 CNS -50.6% | PC-3 prostate -59.6% | SK-MEL-5 melanoma -74.5% | UACC-62 melanoma -1.83% | LOX IMVI melanoma -32.7% | SK-MEL-2 melanoma -67.3% | EKVX NSCLC -23.6% | UO-31 renal -92.1% | TK-10 renal -81.7% | ACHN renal -18.7% | CAKI-1 renal -43.2% | HL-60(TB) leukemia -44% | CCRF-CEM leukemia -21.5%
inactive: SN12C renal 14.2%

O=C(CBr)Nc1ccccc1
active: LOX IMVI melanoma 9.08%
inactive: HCT-15 colon 55.6% | HT29 colon 103% | SNB-75 CNS 100% | SNB-19 CNS 94.9% | U251 CNS 91.6% | SK-MEL-5 melanoma 97.3% | UACC-62 melanoma 99.6% | SK-MEL-28 melanoma 113% | SK-MEL-2 melanoma 97% | EKVX NSCLC 111% | SN12C renal 91% | UO-31 renal 84.9% | TK-10 renal 87.4% | ACHN renal 104% | CAKI-1 renal 106% | A498 renal 108% | HL-60(TB) leukemia 96.1% | CCRF-CEM leukemia 14.7%

COc1ccccc1/C=C/[N+](=O)[O-]
inactive: HCT-15 colon 42.3% | HT29 colon 39.5% | SNB-75 CNS 69.4% | SNB-19 CNS 86.9% | U251 CNS 50.3% | SK-MEL-5 melanoma 83.4% | UACC-62 melanoma 73% | LOX IMVI melanoma 37.4% | SK-MEL-28 melanoma 79.4% | SK-MEL-2 melanoma 104% | EKVX NSCLC 72.6% | SN12C renal 83.2% | UO-31 renal 62% | TK-10 renal 72.9% | ACHN renal 55.5% | CAKI-1 renal 70.9%

[Cl][Hg][c]1ccc(Cl)s1
active: HCT-15 colon -59.5% | LOX IMVI melanoma -70.9% | SK-MEL-28 melanoma -85.4% | EKVX NSCLC -18.7% | UO-31 renal -64.3% | ACHN renal -80.9% | CAKI-1 renal -53% | CCRF-CEM leukemia -11%
inactive: HT29 colon 25.2% | SNB-75 CNS 58.1% | SNB-19 CNS 75.5% | U251 CNS 14.9% | SK-MEL-5 melanoma 46% | UACC-62 melanoma 51.3% | SK-MEL-2 melanoma 64.3% | SN12C renal 34.1% | TK-10 renal 30.9% | A498 renal 104%

COc1ccc(/C=C\[N+](=O)[O-])cc1OC
active: LOX IMVI melanoma 2.99% and -69.2%
inactive: HCT-15 colon 53.9% and 17.4% | HT29 colon 41.3% and 24.7% | SNB-75 CNS 65.2% | SNB-19 CNS 82.5% and 63.1% | U251 CNS 56.2% and 48.6% | SK-MEL-5 melanoma 72.6% and 56.4% | UACC-62 melanoma 74.1% and 50% | SK-MEL-28 melanoma 50.4% | SK-MEL-2 melanoma 92% and 92.7% | EKVX NSCLC 103% and 76.3% | SN12C renal 81.4% | UO-31 renal 33.1% and 75.1% | TK-10 renal 85.9% and 76.5% | ACHN renal 64.4% and 79.1% | CAKI-1 renal 63.1% and 58.6% | A498 renal 92.9% and 77.8% | CCRF-CEM leukemia 70.2% and 27.2%

C[CH2][Hg][S]c1ccccc1C(=O)O
inactive: SNB-19 CNS 50.6% | PC-3 prostate 55.8% | EKVX NSCLC 63.6%
active: HCT-15 colon -84.7% | HT29 colon -59% | SNB-75 CNS -43.7% | U251 CNS -6.81% | SK-MEL-5 melanoma -68.3% | LOX IMVI melanoma -54.9% | SK-MEL-28 melanoma -87.5% | SK-MEL-2 melanoma -52.4% | SN12C renal -60.6% | UO-31 renal -61.8% | TK-10 renal -94.2% | ACHN renal -92.9% | CAKI-1 renal -95.2% | HL-60(TB) leukemia -17.6% | CCRF-CEM leukemia -17.5%
